# The supplement of paper PMC7261846
# Structures can show the parent of a compound that is named as a salt. ± gives the uncertainty stated by the source.
# System: Candida albicans SNY425 biofilm
# Assay: biofilm OD600 with compound plus antifungal (OD600 (absorbance)); higher = more biofilm remaining
# [1] = assay detail: disruption of 24-h mature biofilm (compound + antifungal for a second 24 h)
# [2] = assay detail: sustained inhibition (compound + antifungal during 90-min adherence and 24-h growth)
SMILES,biofilm OD600 [1],biofilm OD600 [2]
N=C(N)Nc1ccc(C(=O)Oc2ccc3cc(C(=N)N)ccc3c2)cc1 [Nafamostat mesylate] + C[C@@H]1[C@H](O)[C@@H](C)/C=C/C=C/C=C/C=C/C=C/C=C/C=C/[C@H](O[C@@H]2O[C@H](C)[C@@H](O)[C@H](N)[C@@H]2O)C[C@@H]2O[C@](O)(C[C@@H](O)C[C@@H](O)[C@H](O)CC[C@@H](O)C[C@@H](O)CC(=O)O[C@H]1C)C[C@H](O)[C@H]2C(=O)O [amphotericin B] (first compound 12.5 µM),0.257 ± 0.012,0.171 ± 0.011
CC(C)CCNC(=O)[C@H](CC(C)C)NC(=O)[C@H]1O[C@@H]1C(=O)O + C[C@@H]1[C@H](O)[C@@H](C)/C=C/C=C/C=C/C=C/C=C/C=C/C=C/[C@H](O[C@@H]2O[C@H](C)[C@@H](O)[C@H](N)[C@@H]2O)C[C@@H]2O[C@](O)(C[C@@H](O)C[C@@H](O)[C@H](O)CC[C@@H](O)C[C@@H](O)CC(=O)O[C@H]1C)C[C@H](O)[C@H]2C(=O)O [amphotericin B] (first compound 12.5 µM),0.27 ± 0.0079,0.21 ± 0.0074
CC1(C)C[C@@H]1C(=O)N/C(=C\CCCCSC[C@H](N)C(=O)O)C(=O)O [Cilastatin] + CC[C@H](C)C[C@H](C)CCCCCCCCC(=O)N[C@H]1C[C@@H](O)[C@@H](NCCN)NC(=O)[C@@H]2[C@@H](O)CCN2C(=O)[C@H]([C@H](O)CCN)NC(=O)[C@H]([C@H](O)[C@@H](O)c2ccc(O)cc2)NC(=O)[C@@H]2C[C@@H](O)CN2C(=O)[C@H]([C@@H](C)O)NC1=O [caspofungin] (first compound 12.5 µM),0.283 ± 0.0048,0.199 ± 0.02
NCC1CCC(C(=O)N[C@@H](Cc2ccccc2)C(=O)Nc2ccc(CC(=O)O)cc2)CC1 (stereo partly specified) + CC[C@H](C)C[C@H](C)CCCCCCCCC(=O)N[C@H]1C[C@@H](O)[C@@H](NCCN)NC(=O)[C@@H]2[C@@H](O)CCN2C(=O)[C@H]([C@H](O)CCN)NC(=O)[C@H]([C@H](O)[C@@H](O)c2ccc(O)cc2)NC(=O)[C@@H]2C[C@@H](O)CN2C(=O)[C@H]([C@@H](C)O)NC1=O [caspofungin] (first compound 12.5 µM),0.26 ± 0.0081,0.191 ± 0.024
CC(C)CC(=O)N[C@H](C(=O)N[C@H](C(=O)N[C@@H](CC(C)C)[C@@H](O)CC(=O)N[C@@H](C)C(=O)N[C@@H](CC(C)C)[C@@H](O)CC(=O)O)C(C)C)C(C)C [Pepstatin A] + CC[C@H](C)C[C@H](C)CCCCCCCCC(=O)N[C@H]1C[C@@H](O)[C@@H](NCCN)NC(=O)[C@@H]2[C@@H](O)CCN2C(=O)[C@H]([C@H](O)CCN)NC(=O)[C@H]([C@H](O)[C@@H](O)c2ccc(O)cc2)NC(=O)[C@@H]2C[C@@H](O)CN2C(=O)[C@H]([C@@H](C)O)NC1=O [caspofungin] (first compound 12.5 µM),0.264 ± 0.01,0.18 ± 0.013
Cc1ccc(S(=O)(=O)N[C@@H](Cc2ccccc2)C(=O)CCl)cc1 + C[C@@H]1[C@H](O)[C@@H](C)/C=C/C=C/C=C/C=C/C=C/C=C/C=C/[C@H](O[C@@H]2O[C@H](C)[C@@H](O)[C@H](N)[C@@H]2O)C[C@@H]2O[C@](O)(C[C@@H](O)C[C@@H](O)[C@H](O)CC[C@@H](O)C[C@@H](O)CC(=O)O[C@H]1C)C[C@H](O)[C@H]2C(=O)O [amphotericin B] (first compound 4 µM),0.25 ± 0.011,0.158 ± 0.0081
NCC1CCC(C(=O)N[C@@H](Cc2ccccc2)C(=O)Nc2ccc(CC(=O)O)cc2)CC1 (stereo partly specified) + OC(Cn1cncn1)(Cn1cncn1)c1ccc(F)cc1F [fluconazole] (first compound 12.5 µM),0.251 ± 0.0096,0.13 ± 0.018
CC(C)c1nc(CN(C)C(=O)N[C@H](C(=O)N[C@@H](Cc2ccccc2)C[C@H](O)[C@H](Cc2ccccc2)NC(=O)OCc2cncs2)C(C)C)cs1 [ritonavir] + CC[C@H](C)C[C@H](C)CCCCCCCCC(=O)N[C@H]1C[C@@H](O)[C@@H](NCCN)NC(=O)[C@@H]2[C@@H](O)CCN2C(=O)[C@H]([C@H](O)CCN)NC(=O)[C@H]([C@H](O)[C@@H](O)c2ccc(O)cc2)NC(=O)[C@@H]2C[C@@H](O)CN2C(=O)[C@H]([C@@H](C)O)NC1=O [caspofungin] (first compound 12.5 µM),0.159 ± 0.0069,0.12 ± 0.009
